Source: the supplement of paper PMC6897291

What was measured:
U-2932 [1] = assay: growth inhibition by drug alone (1 - RLU/untreated control) (fraction); higher = stronger inhibition; settings: 177Lu-lilotomab satetraxetan 0 ug/ml
Outline: (§1)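 With or without 18 h pretreatment by a radiolabelled anti-CD37 antibody conjugate (~600 MBq/mg; 0.5 µg/ml RIVA, 1 µg/ml U-2932), RIVA and U-2932 cells were washed and plated at 3,000 cells/well. Pre-printed compound doses were 10/100 nM for RIVA and 10/1,000 nM for U-2932. Growth inhibition uses RealTime-Glo RLU relative to the untreated no-drug wells. The calculation is 1 − RLU/mean of 48 such wells per plate, with reads daily from day 3 after 1 h at 37°C.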

RIVA [2] = assay: as above; settings: 177Lu-lilotomab satetraxetan 0 ug/ml
Outline: as §1

U-2932 [3] = assay: growth inhibition by drug plus 177Lu-lilotomab satetraxetan (1 - RLU/untreated control) (fraction); higher = stronger inhibition; settings: 177Lu-lilotomab satetraxetan 1 ug/ml
Outline: as §1

RIVA [4] = assay: as above; settings: 177Lu-lilotomab satetraxetan 0.5 ug/ml
Outline: as §1

| Structure (SMILES) | growth inhibition by drug alone (U-2932 [1]; 10 nM, time (day): 3) | growth inhibition by drug alone (U-2932 [1]; 10 nM, time (day): 4) | growth inhibition by drug alone (U-2932 [1]; 10 nM, time (day): 5) | growth inhibition by drug alone (U-2932 [1]; 10 nM, time (day): 6) | growth inhibition by drug alone (U-2932 [1]; 1000 nM, time (day): 3) | growth inhibition by drug alone (U-2932 [1]; 1000 nM, time (day): 4) | growth inhibition by drug alone (U-2932 [1]; 1000 nM, time (day): 5) | growth inhibition by drug alone (U-2932 [1]; 1000 nM, time (day): 6) | growth inhibition by drug alone (RIVA [2]; 10 nM, time (day): 3) | growth inhibition by drug alone (RIVA [2]; 10 nM, time (day): 4) | growth inhibition by drug alone (RIVA [2]; 10 nM, time (day): 5) | growth inhibition by drug alone (RIVA [2]; 10 nM, time (day): 6) | growth inhibition by drug alone (RIVA [2]; 100 nM, time (day): 3) | growth inhibition by drug alone (RIVA [2]; 100 nM, time (day): 4) | growth inhibition by drug alone (RIVA [2]; 100 nM, time (day): 5) | growth inhibition by drug alone (RIVA [2]; 100 nM, time (day): 6) | growth inhibition by drug plus 177Lu-lilotomab satetraxetan (U-2932 [3]; 10 nM, time (day): 3) | growth inhibition by drug plus 177Lu-lilotomab satetraxetan (U-2932 [3]; 10 nM, time (day): 4) | growth inhibition by drug plus 177Lu-lilotomab satetraxetan (U-2932 [3]; 10 nM, time (day): 5) | growth inhibition by drug plus 177Lu-lilotomab satetraxetan (U-2932 [3]; 10 nM, time (day): 6) | growth inhibition by drug plus 177Lu-lilotomab satetraxetan (U-2932 [3]; 1000 nM, time (day): 3) | growth inhibition by drug plus 177Lu-lilotomab satetraxetan (U-2932 [3]; 1000 nM, time (day): 4) | growth inhibition by drug plus 177Lu-lilotomab satetraxetan (U-2932 [3]; 1000 nM, time (day): 5) | growth inhibition by drug plus 177Lu-lilotomab satetraxetan (U-2932 [3]; 1000 nM, time (day): 6) | growth inhibition by drug plus 177Lu-lilotomab satetraxetan (RIVA [4]; 10 nM, time (day): 3) | growth inhibition by drug plus 177Lu-lilotomab satetraxetan (RIVA [4]; 10 nM, time (day): 4) | growth inhibition by drug plus 177Lu-lilotomab satetraxetan (RIVA [4]; 10 nM, time (day): 5) | growth inhibition by drug plus 177Lu-lilotomab satetraxetan (RIVA [4]; 10 nM, time (day): 6) | growth inhibition by drug plus 177Lu-lilotomab satetraxetan (RIVA [4]; 100 nM, time (day): 3) | growth inhibition by drug plus 177Lu-lilotomab satetraxetan (RIVA [4]; 100 nM, time (day): 4) | growth inhibition by drug plus 177Lu-lilotomab satetraxetan (RIVA [4]; 100 nM, time (day): 5) | growth inhibition by drug plus 177Lu-lilotomab satetraxetan (RIVA [4]; 100 nM, time (day): 6) |
| --- | --- | --- | --- | --- | --- | --- | --- | --- | --- | --- | --- | --- | --- | --- | --- | --- | --- | --- | --- | --- | --- | --- | --- | --- | --- | --- | --- | --- | --- | --- | --- | --- |
| COc1nc(-c2ccc3c(c2)OCO3)n(-c2ccc(NC(=O)CSc3ccccc3)cc2)n1 [SecinH3] | -0.0611 | -0.0455 | -0.0236 | 0.124 | -0.143 | -0.0966 | -0.134 | -0.195 | -0.242 | -0.224 | -0.27 | -0.428 | -0.311 | -0.358 | -0.334 | -0.394 | -0.0793 | -0.0496 | -0.0101 | 0.122 | -0.197 | -0.087 | -0.0724 | -0.0297 | 0.275 | 0.448 | 0.482 | 0.494 | 0.323 | 0.424 | 0.437 | 0.419 |
| CC(C)(C)c1ccc(S(=O)(=O)/C=C/C#N)cc1 | 0.0951 | 0.0673 | -0.0262 | -0.0534 | 0.386 | 0.401 | 0.352 | 0.365 | -0.0115 | -1.37e-05 | -0.0516 | -0.202 | -0.0892 | -0.063 | -0.0854 | -0.195 | -0.0145 | 0.0216 | 0.0584 | 0.0727 | 0.517 | 0.565 | 0.534 | 0.533 | 0.438 | 0.555 | 0.567 | 0.581 | 0.452 | 0.513 | 0.508 | 0.495 |
